About 2,000 (36%) of roughly 5,500 compounds were called active. Not shown: some 18% with an inconclusive outcome. Cut-off read from the data, not from the text of the source: active = normalized growth mostly below about 0.91 (no sharp cut-off); inconclusive = no clear call, values can overlap the other calls; inactive = mostly above about 0.92. This is one part of the list.
Test: chemical genetic growth profiling, strain panel (AID 1159580);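 note: tested at 20 µM; growth read once vehicle control cultures reached saturation at 30 °C; 1 = growth at the plate median or of vehicle wells; lower values mean less growth of the strain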
Conditions: S. cerevisiae deletion strains, growth OD
[1] = locus YAL040C, strain CLN3, hits give low values
[2] = locus YCL061C, strain MRC1 (second series), hits give low values
[3] = locus YDR150W, strain NUM1, hits give low values
[4] = locus YDR363W, strain ESC2, hits give low values
[5] = locus YER002W, strain NOP16, hits give low values
[6] = locus YGR078C, strain PAC10, hits give low values
[7] = locus YJR075W, strain HOC1, hits give low values
[8] = locus YNL128W, strain TEP1, hits give low values
[9] = locus YNL175C, strain NOP13, hits give low values
[10] = locus YNL197C, strain WHI3, hits give low values
[11] = locus YNL224C, strain SQS1, hits give low values
[12] = locus YOR083W, strain WHI5 (second series), hits give low values
[13] = locus YPL241C, strain CIN2, hits give low values
[14] = locus YCL061C, strain MRC1, hits give low values
[15] = locus YHR030C, strain SLT2, hits give low values
[16] = locus YJL187C, strain SWE1, hits give low values
[17] = locus YAL013W, strain DEP1, hits give low values
[18] = locus YNL153C, strain GIM3, hits give low values
[19] = locus YNL322C, strain KRE1, hits give low values
[20] = locus YPL055C, strain LGE1, hits give low values
[21] = locus YMR307W, strain GAS1, hits give low values

Measured: normalized growth

C[C@]12CCC(=O)C=C1CC[C@@H]1[C@@H]2CC[C@]2(C)C(=O)CC[C@@H]12
inactive: [1] 1.01 | [2] 0.994 | [3] 0.988 | [4] 0.999 | [5] 0.99 | [6] 0.987 | [7] 0.991 | [8] 0.996 | [9] 0.997 | [10] 0.997 | [11] 1.01 | [12] 0.924 | [13] 0.997

CC(=O)O[C@@H]1C[C@@]2(C)C(CC[C@@H]2C(C)=O)C2CCC3=CC(=O)CC[C@]3(C)C21 (some centres undefined)
inactive: locus YAL021C, strain ccr4, hits give low values 0.996 | locus YAL026C, strain drs2, hits give low values 1.03 | locus YAL030W, strain snc1, hits give low values 1.01 | locus YBL061C, strain skt5, hits give low values 1.01 | locus YBR009C, strain hhf1, hits give low values 1.06 | locus YBR023C, strain chs3, hits give low values 1 | locus YBR171W, strain sec66, hits give low values 0.964 | locus YBR231C, strain swc5, hits give low values 1.02 | locus YBR279W, strain paf1, hits give low values 1 | locus YCL011C, strain gbp2, hits give low values 1.02 | locus YCL016C, strain dcc1, hits give low values 1.02 | [14] 1.01 | locus YCL069W, strain vba3, hits give low values 1.02 | locus YCR088W, strain abp1, hits give low values 1.02 | locus YDL005C, strain med2, hits give low values 1.01 | locus YDL040C, strain nat1, hits give low values 1.01 | locus YDR001C, strain nth1, hits give low values 0.997 | locus YDR069C, strain doa4, hits give low values 1.02 | locus YDR137W, strain rgp1, hits give low values 0.974 | locus YDR159W, strain sac3, hits give low values 1.02 | locus YDR195W, strain ref2 1.06 | locus YDR297W, strain sur2, hits give low values 1.01 | locus YDR334W, strain swr1, hits give low values 1.03 | locus YDR335W, strain msn5, hits give low values 1 | locus YDR392W, strain spt3, hits give low values 0.863 | locus YEL003W, strain gim4, hits give low values 1.02 | locus YEL037C, strain rad23, hits give low values 1.01 | locus YEL061C, strain CIN8 (second series), hits give low values 1.02 | locus YER015W, strain faa2, hits give low values 1.01 | locus YER016W, strain bim1, hits give low values 1.02 | locus YER111C, strain swi4, hits give low values 1.01 | locus YER155C, strain BEM2 (second series), hits give low values 1.04 | locus YFR010W, strain ubp6, hits give low values 1.02 | locus YGL167C, strain pmr1, hits give low values 1.02 | locus YGL173C, strain kem1, hits give low values 1.03 | locus YGL227W, strain vid30, hits give low values 1.01 | locus YGL240W, strain doc1, hits give low values 1.04 | locus YGL253W, strain hxk2, hits give low values 1 | locus YHR013C, strain ard1, hits give low values 0.974 | locus YHR027C, strain rpn1, hits give low values 1.01 | [15] 0.967 | locus YHR079C, strain IRE1, hits give low values 0.985 | locus YHR142W, strain chs7, hits give low values 0.947 | locus YJL092W, strain hpr5, hits give low values 1.01 | locus YJL095W, strain BCK1 (second series), hits give low values 1.02 | locus YJL095W, strain BCK1, hits give low values 0.997 | locus YJL115W, strain asf1, hits give low values 1.01 | locus YJL129C, strain trk1, hits give low values 0.95 | locus YJL154C, strain vps35, hits give low values 1.01 | locus YJL164C, strain tpk1, hits give low values 0.985 | locus YJL166W, strain qcr8, hits give low values 1.01 | [16] 1.01 | locus YJR066W, strain TOR1, hits give low values 0.953 | locus YKL160W, strain elf1, hits give low values 0.965 | locus YKR026C, strain gcn3, hits give low values 1.01 | locus YKR091W, strain srl3, hits give low values 1.01 | locus YLL001W, strain dnm1, hits give low values 1.02 | locus YLL026W, hits give low values 1.02 | locus YLL041C, strain sdh2, hits give low values 1 | locus YLR027C, strain aat2, hits give low values 0.998 | locus YLR113W, strain HOG1, hits give low values 1.02 | locus YLR221C, strain rsa3, hits give low values 0.969 | locus YLR258W, strain gsy2, hits give low values 1.04 | locus YLR262C, strain YPT6 (second series), hits give low values 0.964 | locus YLR320W, strain mms22, hits give low values 0.97 | locus YLR342W, strain FKS1, hits give low values 1.02 | locus YLR357W, strain rsc2, hits give low values 1.03 | locus YLR370C, strain arc18, hits give low values 1 | locus YLR384C, strain iki3, hits give low values 1.01 | locus YML120C, strain ndi1, hits give low values 0.981 | locus YMR058W, strain fet3, hits give low values 1.01 | locus YMR125W, strain sto1, hits give low values 1.02 | locus YMR129W, hits give low values 1.01 | locus YMR205C, strain PFK2, hits give low values 1.05 | locus YMR231W, strain pep5, hits give low values 1.02 | locus YNL071W, strain lat1, hits give low values 0.97 | locus YNL183C, strain NPR1, hits give low values 0.984 | locus YNL209W, strain ssb2, hits give low values 1 | locus YNL248C, strain rpa49, hits give low values 0.953 | locus YNL322C, strain KRE1 (second series), hits give low values 1.01 | locus YNR049C, strain mso1, hits give low values 1.01 | locus YOR001W, strain rrp6, hits give low values 0.947 | locus YOR070C, strain gyp1, hits give low values 1.01 | locus YOR080W, strain dia2, hits give low values 1.01 | locus YOR083W, strain WHI5, hits give low values 0.953 | locus YOR106W, strain vam3, hits give low values 0.974 | locus YOR231W, strain MKK1, hits give low values 0.979 | locus YOR265W, strain rbl2, hits give low values 1 | locus YOR270C, strain vph1, hits give low values 0.999 | locus YOR290C, strain snf2, hits give low values 0.98 | locus YPL051W, strain arl3, hits give low values 0.976 | locus YPL078C, strain atp4, hits give low values 0.97 | locus YPL106C, strain sse1, hits give low values 1.03 | locus YPL240C, strain hsp82, hits give low values 0.984 | locus YPL256C, strain CLN2, hits give low values 0.973

CC12CCC3C(CCC4=CC(=O)CCC43CO)C1CCC2OC(=O)c1ccccc1 (centres undefined)
inactive: [17] 0.994 | locus YBR229C, strain ROT2, hits give low values 1.01 | [14] 0.999 | locus YDL101C, strain DUN1, hits give low values 1.01 | [3] 0.993 | locus YEL061C, strain CIN8, hits give low values 1 | [6] 1.01 | [15] 0.946 | locus YHR087W, strain rtc3, hits give low values 1.01 | [16] 1.02 | locus YJR043C, strain POL32, hits give low values 0.996 | [7] 1.02 | locus YLR039C, strain RIC1, hits give low values 0.978 | locus YLR058C, strain SHM2 (second series), hits give low values 1 | locus YLR085C, strain ARP6, hits give low values 1 | locus YLR262C, strain YPT6, hits give low values 0.956 | locus YML094W, strain GIM5, hits give low values 1 | locus YMR219W, strain ESC1, hits give low values 1.01 | locus YMR263W, strain SAP30, hits give low values 0.991 | [18] 1.01 | locus YNL298W, strain CLA4 (second series), hits give low values 1.05 | [19] 1.02 | locus YNR030W, strain Alg12, hits give low values 0.986 | [20] 1.02 | [13] 1.02 | locus YPR135W, strain CTF4, hits give low values 0.923

C/C=C1\C(=O)CC2C3CCC4=CC(=O)CC[C@]4(C)C3CC[C@]12C (some centres undefined)
inactive: [17] 0.978 | [1] 0.975 | [2] 1 | [4] 0.996 | [5] 0.974 | [6] 0.924 | [21] 1.01 | [8] 0.938 | [9] 0.956 | [10] 0.978 | [11] 0.99 | [19] 1.01 | [20] 0.992
active: [18] 0.774 | [12] 0.743

CC(=O)[C@H]1CC[C@H]2[C@@H]3CCC4=CC(=O)CC[C@]4(C)[C@H]3CC[C@]12C
active: locus YGR229C, strain SMI1, hits give low values 1.17 [resistant]
inactive: [17] 0.994 | [1] 0.992 | [2] 1 | [4] 1.01 | [5] 0.973 | [6] 0.998 | [7] 0.99 | [21] 0.979 | [9] 0.991 | [10] 0.986 | [11] 0.992 | [12] 1.01 | [20] 0.99 | [13] 0.995
